According to PubChem BioAssay (Tox21):
Values joined by “and” are separate entries in the source; they are usually repeats but may differ in a detail not shown here. Equal entries are not always repeated. Results filed as inconclusive are left out. A call without a number means that no potency is given here. Some structures have more than one record in an assay (separate samples or runs), and their calls can disagree. Active and inactive are the calls of the source. Calls follow the shape of the dose curve; as a rule, active = well fitted curve in the direction sought with a large enough effect in the repeat runs; inconclusive = weak or mixed curves; inactive = no such curve, though single readings can be large; an effect the other way counts as inactive or inconclusive.

What was measured:
[1] = A CellTox Green Cytotoxicity Assay to monitor cytotoxicity in HEK293 cells - 40 hour (AID 1224871); also: nearly all actives have a fitted effect of over 45% in size; also: potency is read from the fitted curve at half-maximal effect
Method in brief: (§1)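 Each value comes from one timepoint of a single continuous run in which HEK293 cells with CellTox Green were exposed to compound for up to 40 h at 37 C, dye fluorescence rising with cell death.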

[2] = qHTS RealTime-Glo MT Cell Viability Assay in HEK293 cells - 16 hour (AID 1224872); also: top concentration of the series differs between compounds; nearly all actives have a fitted effect of over 50% in size
Method in brief: (§2)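 HEK293 cells seeded with NanoLuc/prosubstrate reagent, rested 5 h at 37 C, then dosed and kept at 37 C up to 40 h. Nonlytic real-time luminescence from viable cells read at 0, 8, 16, 24, 32 and 40 h.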

[3] = qHTS RealTime-Glo MT Cell Viability Assay in HepG2 cells - 8 hour (AID 1224873); also: nearly all actives have a fitted effect of over 55% in size
Method in brief: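 Real-time viability: cells seeded at 600 per well together with NanoLuc and cell-permeant prosubstrate, compounds added after 5 h incubation. Luminescence tracked at 0, 8, 16, 24, 32 and 40 h of exposure.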

[4] = qHTS RealTime-Glo MT Cell Viability Assay in HEK293 cells - 40 hour (AID 1224874); settings: RealTime-Glo luminescence; max response: stronger effect = lower value; also: nearly all actives have a fitted effect of over 50% in size
Method in brief: (§3)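 qHTS format; HEK293 cells with NanoLuc/prosubstrate reagent, 37 C/5% CO2 for 5 h pre-dosing; compounds 23 nL in DMSO; luminescence at each time point reflects viable cells.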

[5] = A CellTox Green Cytotoxicity Assay to monitor cytotoxicity in HepG2 cells - 16 hour (AID 1224876); also: nearly all actives have a fitted effect of over 45% in size
Method in brief: (§4)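 Continuous culture of HepG2 cells with a membrane-impermeant DNA dye; rising fluorescence marks dead cells. Compound exposure lasted up to 40 h at 37 C, with reads every 8 h from 0 h.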

[6] = qHTS RealTime-Glo MT Cell Viability Assay in HepG2 cells - 32 hour (AID 1224877); also: nearly all actives have a fitted effect of over 55% in size; also: potency is read from the fitted curve at half-maximal effect
Method in brief: (§5)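 HepG2 cells (600/well) were dispensed with RealTime-Glo reagents, incubated 5 h at 37 °C, then treated with compounds in DMSO for up to 40 h. Nonlytic NanoLuc luminescence reflecting viable cells was read at each stated time point.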

[7] = A CellTox Green Cytotoxicity Assay to monitor cytotoxicity in HepG2 cells - 24 hour (AID 1224878); also: nearly all actives have a fitted effect of over 45% in size; also: potency is read from the fitted curve at half-maximal effect
Method in brief: as §4

[8] = A CellTox Green Cytotoxicity Assay to monitor cytotoxicity in HepG2 cells - 40 hour (AID 1224879); also: nearly all actives have a fitted effect of over 40% in size; also: potency is read from the fitted curve at half-maximal effect
Method in brief: as §4

[9] = qHTS RealTime-Glo MT Cell Viability Assay in HEK293 cells - 0 hour (AID 1224880); also: top concentration of the series differs between compounds; nearly all actives have a fitted effect of over 45% in size
Method in brief: as §3

[10] = A CellTox Green Cytotoxicity Assay to monitor cytotoxicity in HEK293 cells - 32 hour (AID 1224881); also: nearly all actives have a fitted effect of over 40% in size; also: potency is read from the fitted curve at half-maximal effect
Method in brief: as §1

[11] = A CellTox Green Cytotoxicity Assay to monitor cytotoxicity in HepG2 cells - 0 hour (AID 1224882); also: nearly all actives have a fitted effect of over 35% in size
Method in brief: as §4

[12] = A CellTox Green Cytotoxicity Assay to monitor cytotoxicity in HepG2 cells - 32 hour (AID 1224883); also: nearly all actives have a fitted effect of over 50% in size; also: potency is read from the fitted curve at half-maximal effect
Method in brief: as §4

[13] = A CellTox Green Cytotoxicity Assay to monitor cytotoxicity in HEK293 cells - 8 hour (AID 1224884); also: nearly all actives have a fitted effect of over 35% in size
Method in brief: as §1

[14] = qHTS RealTime-Glo MT Cell Viability Assay in HepG2 cells - 16 hour (AID 1224885); also: nearly all actives have a fitted effect of over 50% in size
Method in brief: as §5

[15] = qHTS RealTime-Glo MT Cell Viability Assay in HEK293 cells - 24 hour (AID 1224886)
Method in brief: as §2

[16] = qHTS RealTime-Glo MT Cell Viability Assay in HEK293 cells - 8 hour (AID 1224887)
Method in brief: as §3

[17] = A CellTox Green Cytotoxicity Assay to monitor cytotoxicity in HEK293 cells - 16 hour (AID 1224888); also: nearly all actives have a fitted effect of over 35% in size
Method in brief: as §1

[18] = qHTS RealTime-Glo MT Cell Viability Assay in HepG2 cells - 0 hour (AID 1224889); also: nearly all actives have a fitted effect of over 50% in size
Method in brief: as §5

[19] = A CellTox Green Cytotoxicity Assay to monitor cytotoxicity in HepG2 cells - 8 hour (AID 1224890); also: nearly all actives have a fitted effect of over 45% in size
Method in brief: as §4

[20] = A CellTox Green Cytotoxicity Assay to monitor cytotoxicity in HEK293 cells - 24 hour (AID 1224875)
Method in brief: as §1

With `NCCN` the Potency [1] was “inactive”, the Potency [2] was “inactive” and the Potency [3] was “inactive”. For the same compound, the max response [4] was 7.37% (inactive) and 0.29% (inactive), the Potency [5] was “inactive” and the Potency [6] was “inactive and 21.9 µM (active)”. The Potency [7] was “inactive”, the Potency [8] was “inactive” and the Potency [9] was “inactive”. The Potency [10] was “inactive”, the Potency [11] was “inactive” and the Potency [12] was “inactive”. The Potency [13] was “inactive”, the Potency [14] was “inactive” and the Potency [15] was “inactive”. The Potency [16] was “inactive”, the Potency [17] was “inactive” and the Potency [18] was “inactive”. For the same compound, the Potency [19] was “inactive”.
In the case of `[O-]/[N+](=N\O)c1ccccc1`, the Potency [1] is reported as “inactive”, the Potency [2] is reported as “inactive” and the Potency [3] is reported as “inactive”. The max response [4] was 2.42% (inactive) and -11.8% (inactive), the Potency [20] was “inactive” and the Potency [5] was “inactive”. The Potency [6] was “inactive”, the Potency [7] was “inactive” and the Potency [8] was “inactive”. For the same compound, the Potency [9] was “inactive”, the Potency [11] was “inactive” and the Potency [12] was “inactive”. The Potency [13] was “inactive”, the Potency [14] was “inactive” and the Potency [15] was “inactive”. For the same compound, the Potency [16] was “inactive”, the Potency [17] was “inactive” and the Potency [18] was “inactive”. The Potency [19] was “inactive”.
In the case of `CCC(=O)O[C@H]1[C@H](O[C@@H]2[C@@H](C)[C@H](O[C@H]3C[C@@](C)(OC)[C@@H](O)[C@H](C)O3)[C@@H](C)C(=O)O[C@H](CC)[C@@](C)(O)[C@H](O)[C@@H](C)C(=O)[C@H](C)C[C@@]2(C)O)O[C@H](C)C[C@@H]1N(C)C`, the Potency [1] is reported as 28.9 µM (active) and inactive, the Potency [2] is reported as “inactive” and the Potency [3] is reported as “inactive”. For the same compound, the max response [4] was -5.5% (inactive), the Potency [5] was “inactive” and the Potency [6] was “inactive”. For the same compound, the Potency [7] was “inactive”, the Potency [8] was “inactive” and the Potency [9] was “inactive”. The Potency [10] was 28.9 µM (active) and inactive, the Potency [11] was “inactive” and the Potency [12] was “inactive”. The Potency [13] was “inactive”, the Potency [14] was “inactive” and the Potency [15] was “inactive”. For the same compound, the Potency [16] was “inactive”, the Potency [17] was “inactive” and the Potency [18] was “inactive”. The Potency [19] was “inactive”.
In the case of `Nc1cc(Cl)c(N)c(Cl)c1`, the Potency [1] is reported as “inactive”, the Potency [2] is reported as “inactive” and the Potency [3] is reported as “inactive”. The max response [4] was 25.2% (inactive), the Potency [20] was “inactive” and the Potency [5] was “inactive”. For the same compound, the Potency [6] was “inactive”, the Potency [7] was “inactive” and the Potency [8] was “inactive”. For the same compound, the Potency [9] was “inactive”, the Potency [11] was “inactive” and the Potency [12] was “inactive”. The Potency [13] was “inactive”, the Potency [14] was “inactive” and the Potency [15] was “inactive”. The Potency [16] was “inactive”, the Potency [17] was “inactive” and the Potency [18] was “inactive”. The Potency [19] was “inactive”.
For `CC(=O)[C@H]1CC[C@H]2[C@@H]3CC=C4C[C@@H](O)CC[C@]4(C)[C@H]3CC[C@]12C`, the Potency [1] was “inactive”, the Potency [2] was “inactive” and the Potency [3] was “inactive”. For the same compound, the max response [4] was -23.7% (inactive), the Potency [5] was “inactive” and the Potency [6] was “inactive”. The Potency [7] was “inactive”, the Potency [8] was “inactive” and the Potency [9] was “inactive”. For the same compound, the Potency [10] was “inactive”, the Potency [11] was “inactive” and the Potency [12] was “inactive”. For the same compound, the Potency [13] was “inactive”, the Potency [14] was “inactive” and the Potency [15] was “inactive”. The Potency [16] was “inactive”, the Potency [17] was “inactive” and the Potency [18] was “inactive”. For the same compound, the Potency [19] was “inactive”.
In the case of `CC[C@]12CCCN3CCc4c(n(c5ccccc45)[C@@](O)(C(=O)OC)C1)[C@@H]32`, the Potency [1] is reported as “inactive”, the Potency [2] is reported as “inactive” and the Potency [3] is reported as “inactive”. The max response [4] was -23.5% (inactive), the Potency [20] was “inactive” and the Potency [5] was “inactive”. The Potency [6] was “inactive”, the Potency [7] was “inactive” and the Potency [8] was “inactive”. The Potency [9] was “inactive”, the Potency [11] was “inactive” and the Potency [12] was “inactive”. For the same compound, the Potency [13] was “inactive”, the Potency [14] was “inactive” and the Potency [15] was “inactive”. The Potency [16] was “inactive”, the Potency [17] was “inactive” and the Potency [18] was “inactive”. For the same compound, the Potency [19] was “inactive”.
With `CC(C)(Oc1ccc(Cl)cc1)C(=O)O` the Potency [1] was “inactive”, the Potency [2] was “inactive” and the Potency [3] was “inactive”. For the same compound, the max response [4] was 6.25% (inactive) and 5.25% (inactive), the Potency [20] was “inactive” and the Potency [5] was “inactive”. The Potency [6] was “inactive”, the Potency [7] was “inactive” and the Potency [8] was “inactive”. For the same compound, the Potency [9] was “inactive”, the Potency [10] was “inactive” and the Potency [11] was “inactive”. For the same compound, the Potency [12] was “inactive”, the Potency [13] was “inactive” and the Potency [14] was “inactive”. For the same compound, the Potency [15] was “inactive”, the Potency [16] was “inactive” and the Potency [17] was “inactive”. For the same compound, the Potency [18] was “inactive” and the Potency [19] was “inactive”.
In the case of `O=Cc1ccccc1C=O`, the Potency [1] is reported as “inactive”, the Potency [2] is reported as “inactive” and the Potency [3] is reported as “inactive”. The max response [4] was 0.419% (inactive), the Potency [20] was “inactive” and the Potency [5] was “inactive”. The Potency [6] was “inactive”, the Potency [7] was 24.5 µM (active) and inactive and the Potency [8] was 21.9 µM (active) and inactive. For the same compound, the Potency [9] was “inactive”, the Potency [10] was “inactive” and the Potency [11] was “inactive”. The Potency [12] was 21.9 µM (active) and inactive, the Potency [13] was “inactive” and the Potency [14] was “inactive”. The Potency [15] was “inactive”, the Potency [16] was “inactive” and the Potency [17] was “inactive”. The Potency [18] was “inactive” and the Potency [19] was “inactive”.
With `CCCCCCCCCCCCCO` the Potency [1] was “inactive”, the Potency [2] was “inactive” and the Potency [3] was “inactive”. For the same compound, the max response [4] was 3.82% (inactive) and -0.0255% (inactive), the Potency [20] was “inactive” and the Potency [5] was “inactive”. The Potency [6] was “inactive”, the Potency [7] was “inactive” and the Potency [9] was “inactive”. The Potency [10] was “inactive”, the Potency [11] was “inactive” and the Potency [12] was “inactive”. For the same compound, the Potency [13] was “inactive”, the Potency [14] was “inactive” and the Potency [15] was “inactive”. For the same compound, the Potency [16] was “inactive”, the Potency [17] was “inactive” and the Potency [18] was “inactive”. For the same compound, the Potency [19] was “inactive”.
In the case of `C=C[C@H]1CN2CC[C@H]1C[C@H]2[C@H](O)c1ccnc2ccc(OC)cc12`, the Potency [1] is reported as “inactive”, the Potency [2] is reported as “inactive” and the Potency [3] is reported as “inactive”. For the same compound, the max response [4] was -26.3% (inactive) and -11.8% (inactive), the Potency [20] was “inactive” and the Potency [5] was “inactive”. For the same compound, the Potency [6] was “inactive”, the Potency [7] was “inactive” and the Potency [8] was “inactive”. The Potency [9] was “inactive”, the Potency [11] was “inactive” and the Potency [12] was 54.9 µM (active) and inactive. The Potency [13] was “inactive”, the Potency [14] was “inactive” and the Potency [15] was “inactive”. The Potency [16] was “inactive”, the Potency [17] was “inactive” and the Potency [18] was “inactive”. The Potency [19] was “inactive”.
With `Cc1ccc(/C(=C\CN2CCCC2)c2ccccn2)cc1` the Potency [1] was “inactive”, the Potency [2] was “inactive” and the Potency [3] was “inactive”. The max response [4] was -3.85% (inactive), the Potency [20] was “inactive” and the Potency [5] was “inactive”. The Potency [6] was “inactive”, the Potency [7] was “inactive” and the Potency [8] was “inactive”. The Potency [9] was “inactive”, the Potency [11] was “inactive” and the Potency [12] was “inactive”. For the same compound, the Potency [13] was “inactive”, the Potency [14] was “inactive” and the Potency [15] was “inactive”. For the same compound, the Potency [16] was “inactive”, the Potency [17] was “inactive” and the Potency [18] was “inactive”. The Potency [19] was “inactive”.
In the case of `O=S1(=O)CCCO1`, the Potency [1] is reported as “inactive”, the Potency [2] is reported as “inactive” and the Potency [3] is reported as “inactive”. For the same compound, the max response [4] was 5.89% (inactive) and 10.2% (inactive), the Potency [20] was “inactive” and the Potency [5] was “inactive”. For the same compound, the Potency [6] was “inactive”, the Potency [7] was “inactive” and the Potency [8] was “inactive”. For the same compound, the Potency [9] was “inactive”, the Potency [11] was “inactive” and the Potency [12] was “inactive”. For the same compound, the Potency [13] was “inactive”, the Potency [14] was “inactive” and the Potency [15] was “inactive”. For the same compound, the Potency [16] was “inactive”, the Potency [17] was “inactive” and the Potency [18] was “inactive”. The Potency [19] was “inactive”.
